# Screening data from PubChem.
# uPA generation = inhibitors of cell surface uPA generation; cell surface uPA generation assay, qHTS; Potency, µM (series often up to 38.3 µM), without a hit: at the top dose activity change, negative = inhibition, hits mostly inhibitors; 330,000 tested, 0.31% active; active = well fitted inhibition curve with a large enough effect; inconclusive = small, poorly fitted or top-dose-only effect; inactive = no such curve, though single readings can be large or run the other way; tested in mouse RAW 264.7 cells; also: potency is read from the fitted curve at half-maximal effect; % is scaled to controls: 0 for no effect and ±100 for the full control effect; nearly all actives have a fitted effect of over 55% in size
# HepG2 viability = kills HepG2 cells in TGF-b inhibitor counter-screen | 410,000 tested, 0.76% active | HepG2 CAGA-GFP viability, ATP luminescence, 18 h | Potency, µM (doses to about 46.1 µM), for the others: at the highest dose activity change, negative = cytotoxicity, usual class: cytotoxic; also: potency is read from the fitted curve at half-maximal effect
#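 HepG2 CAGA-GFP cells (1000/well, DMEM with 1% FBS) received compound, then TGF-beta at 500 pg/mL final, and were incubated 18 hours at 37 degrees C. Viability was read by CellTiter-Glo luminescence. Media-only wells were set as complete cell-killing and DMSO as no toxicity.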
# ATXN viability = cell viability loss in ATXN counter-screen. S2 cells (HEK-293 line with an ATXN2-luciferase reporter) viability, CellTiter-Fluor protease fluorescence, 24 h. 400,000 tested, 0.49% active. Potency, µM (highest dose often 56.7 µM), hits mostly cytotoxic; also: potency is read from the fitted curve at half-maximal effect; nearly all actives have a fitted effect of over 40% in size
# TGFb SMAD3 inh = TGF-b pathway inhibition; HepG2 CAGA-GFP TGF-b/SMAD3 reporter, GFP fluorescence, 18 h; TGF-beta stimulated, 500 pg/mL final; Potency, µM (titrated, usually from 46.1 µM), without a hit: at the top dose activity, negative = inhibition, hits mostly inhibitors; 410,000 tested, 1.2% active; AID 588855; also: potency is read from the fitted curve at half-maximal effect; % is scaled to controls: 0 for no effect and ±100 for the full control effect; nearly all actives have a fitted effect of over 65% in size
#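 HEPG2 CAGA-GFP cells (1000/well, DMEM with 1% FBS) were pre-incubated 2 h at 37 degrees C, given compound by pin tool, then stimulated with TGF-beta at 500 pg/mL final for 18 h before per-cell GFP fluorescence imaging.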
# ATXN2 expr inh = reduces ATXN2 reporter expression in HEK-293 cells. HEK-293 ATXN2-luciferase reporter, luminescence, 24 h. Potency, µM (highest dose often 57 µM), for inactives: top-dose activity change, negative = inhibition, actives largely listed as inhibitors. 360,000 tested, 0.72% active. AID 1745845; also: potency is read from the fitted curve at half-maximal effect; % is scaled to controls: 0 for no effect and ±100 for the full control effect; nearly all actives have a fitted effect of over 55% in size
#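 ATXN2-luciferase reporter cells (luciferase flanked by upstream and downstream ATXN2 gene portions) were treated 24 h at 37 °C with compounds at up to 57 uM. SteadyGlo luminescence gave expression; GF-AFC fluorescence gave viability.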
# Giardia kill = kills Giardia lamblia. Giardia lamblia trophozoite viability. activity change, % at 7.66 µM, hits read low. 340,000 tested, 0.15% active; in the data active = activity change below about -80%; inconclusive = between about -30% and that limit;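 also: parasites exposed to compound for two days anaerobically before the ATP read; % is scaled to controls: 0 for no effect and ±100 for the full control effect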
#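 Viability, read as ATP luminescence: trophozoites at 100 cells/well, compound added, 48 hrs anaerobic at 37 deg C, then 15-30 min room-temperature development before reading.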
# Active calls of the source: *; i = inactive; ? = inconclusive; nt = no result shown; ! = not confirmed by another sample. An excerpt weighted towards active compounds, which were near 2.6% of everything screened. Unless noted, calls follow the shape of the dose curve; as a rule, active = well fitted curve in the direction sought with a large enough effect; inconclusive = small, poorly fitted or top-dose-only effect, or another doubt; inactive = no such curve, though single readings can be large; an effect the other way counts as inactive or inconclusive.
SMILES,uPA generation,HepG2 viability,ATXN viability,TGFb SMAD3 inh,ATXN2 expr inh,Giardia kill
CC(C)(C)c1ccc(-c2nc(-c3ccncc3)no2)cc1,2%,10µM*,i,16µM*,7%,-6
CCOC(=O)c1ccc(N2C(=O)c3[nH]nc(-c4ccc(OC)cc4)c3C2c2ccc(C)cc2)cc1 (stereo not drawn),nt,-46%,?,25µM*,?,nt
C[N+]1(CC(=O)c2ccc3ccccc3c2)CCOCC1,nt,3%,nt,-3%,nt,nt
COc1ccc(N2Cc3ccccc3C2=O)cc1,-11%,-69%,?,-8%,-3%,?
CCOc1ccc(C2NC(=O)Cc3cc(OC)c(OC)cc32)cc1 (stereo not drawn),3%,4%,i,2%,11%,14
CCCCN(CCCC)CC(O)c1cc(Cl)cc2c1-c1ccc(Cl)cc1C2=Cc1ccc(Cl)cc1 (stereo not drawn),nt,-8%,nt,-20%,-12%,nt
COc1ccc(CNC(=O)C2CCCN2c2nc(C)c3ccccc3n2)cc1 (stereo not drawn),nt,nt,i,nt,nt,nt
O=C(/C=C/c1cccc(Cl)c1)c1ccc([N+](=O)[O-])o1,?,13µM*,8.9µM*,3.5µM*,4.5µM*,-2
C#CCN1C=CC(=O)[C@@H](OC(=O)Nc2ccc(Br)cc2)[C@H]1c1ccccc1Br,-8%,-33%,?,13µM*,?,?
CCOC(=O)c1c(C)oc2ccc(N(C(=O)c3ccncc3)S(=O)(=O)c3ccc(F)cc3C)cc12,nt,14µM*,?,?,?,nt
CCc1ccc(OCC(=O)NC(NC(=S)Nc2ccc(Cl)cc2)C(Cl)(Cl)Cl)cc1 (stereo not drawn),-9%,8.9µM*,nt,7.1µM*,?,6
COc1cccc(-c2cnc3c(NC=O)cc(-c4cccc(C(=O)N(C)C)c4)cn23)c1,nt,-39%,i,3.5µM*,0%,nt
CCOC(=O)c1c(NC(=O)c2ccc(S(=O)(=O)N3CCCC(C)C3)cc2)sc2c1CC(C)(C)NC2(C)C (stereo not drawn),nt,13µM*,nt,?,?,nt
O=C(NCc1cccnc1)c1ccc([N+](=O)[O-])o1,?,-56%,?,?,nt,-90*
CCOC(=O)c1c(C)sc2c1N(C(=O)CN(CC)CC)c1ccccc1S2,0%,-36%,?,-7%,-10%,3
CCC(C)N(C(=O)CSc1nc(C)nc2ccccc12)C1CCS(=O)(=O)C1 (stereo not drawn),-1%,1%,?,-21%,5%,1
COc1cc(/C=N/n2cnnc2)ccc1OS(=O)(=O)c1ccccc1[N+](=O)[O-],1%,2%,i,8%,12%,-21
COc1cc(OC)c(C(=O)C=Cc2ccc(OC)c(OC)c2)c(OC)c1,-13%,-40%,i,-4%,?,9
O=C(C[N+]1(CC(O)c2ccccc2)CCOCC1)c1ccccc1 (stereo not drawn),nt,-41%,nt,-26%,nt,nt
COc1ccc(C(=O)Nc2cccc(C(=O)N/N=C/c3ccc(OC)cc3OC)c2)cc1,-13%,9%,i,-5%,11µM*,-25
O=C(Nc1ccc(Cl)cc1)Nc1ccc(Cl)c(C(F)(F)F)c1,nt,nt,16µM*!,nt,?,nt
CCCC[C@@H](CN[C@H](C)CNC)NCC1CCC(C(C)(C)C)CC1 (stereo partly drawn),?,18µM*,32µM*,?,35µM*,0
COC(=O)c1ccccc1-c1cc(C)cc2c1OC(CNC(=O)C1CCCO1)C2 (stereo not drawn),nt,nt,i,nt,nt,nt
Cc1cc(-c2nc3ncccc3o2)ccc1NC(=O)c1ccc([N+](=O)[O-])o1,0%,6%,i,9%,0%,-7
O=c1c(-c2ccc(O)cc2)coc2cc(OC3OC(CO)C(O)C(O)C3O)cc(O)c12 (stereo not drawn),4.5µM*,0%,i,-5%,128%,2
SMILES,uPA generation,HepG2 viability,ATXN viability,TGFb SMAD3 inh,ATXN2 expr inh,Giardia kill
CCc1nc2ccc(C(=O)Nc3ccc4c(c3)OCC(=O)N4)cn2c1N(CC)Cc1cccc(Br)c1,nt,-19%,40µM*,?,?,nt
CCOc1cc(C(=O)OC(C)C(=O)Nc2ccccc2OC)ccc1OCC(=O)N1CCOCC1 (stereo not drawn),-9%,-5%,i,?,nt,-23
N#CCCn1cc(C(=O)Nc2ccccc2Br)c(-c2cc3ccccc3o2)n1,-2%,-25%,?,-22%,-14%,-4
O=C(NCc1ccccc1F)C1CCCN(C(=O)N2CCOc3ccccc32)C1 (stereo not drawn),nt,-18%,nt,-26%,nt,nt
COc1ccc(-c2nc3ccc(C4=NNC(=O)CC4C)cc3[nH]2)cc1 (stereo not drawn),nt,nt,?,nt,63%,nt
CN(C)c1ccc(/C=C/c2ccnc3ccc(N)cc23)cc1,nt,-34%,nt,7%,nt,nt
COc1ccc2c(Sc3ccccc3)c(C(=O)N3CCC(C)CC3)[nH]c2c1,nt,-115%,nt,14µM*,?,nt
O=C(Nc1ccc(OCC(F)(F)C(F)F)c(C(F)(F)F)c1)c1ccc(Cl)cc1,-11%,18µM*,i,?,?,-6
CN(C)CCNC(=O)c1ccc2c(=O)n(Cc3ccc(Cl)cc3)c(=S)[nH]c2c1,-5%,-77%,i,?,-22%,9
CCn1c2ccccc2c2cc(NC(=O)COC(=O)Cc3cn4ccsc4n3)ccc21,-2%,1%,i,?,28µM*,-4
Cc1ccc(-c2csc(C(O)c3cccc(Cl)c3)n2)cc1C (stereo not drawn),nt,-54%,i,13µM*,-1%,nt
O=C(C[n+]1cccc(Br)c1)c1ccc2ccccc2c1,nt,-2%,nt,-16%,nt,nt
COc1cccc(F)c1C(C[N+](=O)[O-])c1c(N)n(C)c(=O)n(C)c1=O (stereo not drawn),?,-123%,20µM*,4µM*,nt,-21
CCCCCCCCCCCCCCCC[n+]1ccc(/C=C/c2c[nH]c3ccccc23)c2ccccc21,nt,-46%,nt,?,nt,nt
Cc1cc(I)ccc1Nc1nc(NCCN2CCOCC2)nc(N2CCOCC2)n1,nt,-45%,nt,-7%,nt,nt
COc1cccc(/C=C2\SC(=S)N(CCCC(=O)N(CCO)c3ccccc3)C2=O)c1,?,-58%,?,?,22µM*,-6
CN1Cc2c(N3CCOCC3)nc3sc(C#N)c(N)c3c2CC1(C)C,-2%,-9%,i,13%,-14%,9
CCc1ccc2occ(CC(=O)Nc3c(C(=O)Nc4ccc(Cl)cc4)oc4ccccc34)c2c1,nt,-26%,?,18%,5%,nt
CCN1CCN(CC(=O)Nc2ccc(-c3cccc4c(=O)cc(N5CCOCC5)oc34)c3sc4ccccc4c23)CC1,nt,nt,nt,nt,-15%,nt
CN1CCN(c2ccc(NC(=O)c3ccc(-c4ccc(Cl)cc4)o3)cc2)CC1,-1%,16µM*,nt,?,?,-16
Cc1cc(C(=O)CSc2nc(N)cc(=O)[nH]2)c(C)n1CC1CCCO1 (stereo not drawn),-2%,-11%,i,-20%,-6%,12
Cc1cccc(C(=O)N[C@H](C(=O)Nc2nc3ccccc3[nH]2)C(C)C)c1,2.8µM*,-64%,?,?,?,28
CN[C@@H]1C[C@H]2O[C@@](C)([C@H]1OC)n1c3ccccc3c3c4c(c5c6ccccc6n2c5c31)C(=O)N[C@H]4O,nt,nt,nt,nt,1.2µM*,nt
